# Measured values as given in the supplement of paper PMC8728848.
# The full list was thinned out, with the strongest signals kept by preference.
# B1: StcE (Escherichia coli), O82882.2 (protein)
# chain: ADNNSAIYFNTSQPINDLQGSLAAEVKFAQSQILPAHPKEGDSQPHLTSLRKSLLLVRPVKADDKTPVQVEARDDNNKILGTLTLYPPSSLPDTIYHLDGVPEGGIDFTPHNGTKKIINTVAEVNKLSDASGSSIHSHLTNNALVEIHTANGRWVRDIYLPQGPDLEGKMVRFVSSAGYSSTVFYGDRKVTLSVGNTLLFKYVNGQWFRSGELENNRITYAQHIWSAELPAHWIVPGLNLVIKQGNLSGRLNDIKIGAPGELLLHTIDIGMLTTPRDRFDFAKDKEAHREYFQTIPVSRMIVNNYAPLHLKEVMLPTGELLTDMDPGNGGWHSGTMRQRIGKELVSHGIDNANYGLNSTAGLGENSHPYVVAQLAAHNSRGNYANGIQVHGGSGGGGIVTLDSTLGNEFSHEVGHNYGLGHYVDGFKGSVHRSAENNNSTWGWDGDKKRFIPNFYPSQTNEKSCLNNQCQEPFDGHKFGFDAMAGGSPFSAANRFTMYTPNSSAIIQRFFENKAVFDSRSSTGFSKWNADTQEMEPYEHTIDRAEQITASVNELSESKMAELMAEYAVVKVHMWNGNWTRNIYIPTASADNRGSILTINHEAGYNSYLFINGDEKVVSQGYKKSFVSDGQFWKERDVVDTREARKPEQFGVPVTTLVGYYDPEGTLSSYIYPAMYGAYGFTYSDDSQNLSDNDCQLQVDTKEGQLRFRLANHRANNTVMNKFHINVPTESQPTQATLVCNNKILDTKSLTPAPEGLTYTVNGQALPAKENEGCIVSVNSGKRYCLPVGQRSGYSLPDWIVGQEVYVDSGAKAKVLLSDWDNLSYNRIGEFVGNVNPADMKKVKAWNGQYLDFSKPRSMRVVYK
# What was measured:
# Assay in all cases: glycan array binding signal (z-score within array); higher = stronger binding
# Conditions in all cases: glycan notation: IUPAC condensed, linker removed
# [1] = target: Fuc(a1-2)Gal(b1-3)GalNAc(a1-3)[Fuc(a1-2)]Gal(b1-4)Glc
# Outline: (§1)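 Negative Z-scores can be read as non-binding. The Z-score is calculated within each array and then averaged across arrays of one protein sequence at different concentrations or buffers and across linkers. Arrays, 3228 in all, were curated from the Consortium for Functional Glycomics database and kept only where the protein sequence was available.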
# [2] = target: Fuc(a1-2)Gal(b1-3)GlcNAc(b1-3)Gal(b1-4)Glc
# Outline: as §1
# [3] = target: Fuc(a1-2)Gal(b1-3)[Fuc(a1-4)]GlcNAc(b1-3)[Fuc(a1-3)[Gal(b1-4)]GlcNAc(b1-6)]Gal(b1-4)Glc
# Outline: as §1
# [4] = target: Fuc(a1-2)Gal(b1-4)GlcNAc(b1-2)Man
# Outline: as §1
# [5] = target: Fuc(a1-2)Gal(b1-4)GlcNAc(b1-2)Man(a1-3)[Fuc(a1-2)Gal(b1-4)GlcNAc(b1-2)Man(a1-6)]Man(b1-4)GlcNAc(b1-4)[Fuc(a1-6)]GlcNAc
# Outline: as §1
# [6] = target: Fuc(a1-2)Gal(b1-4)GlcNAc(b1-3)[Fuc(a1-2)Gal(b1-4)GlcNAc(b1-6)]GalNAc
# Outline: as §1
# [7] = target: Fuc(a1-2)Gal(b1-4)[Fuc(a1-3)]GlcNAc(b1-3)Gal(b1-4)[Fuc(a1-3)]GlcNAc
# Outline: as §1
# [8] = target: Fuc(a1-2)Gal6S(b1-3)GlcNAc6S
# Outline: as §1
# [9] = target: Fuc(a1-2)[GalNAc(a1-3)]Gal(b1-3)GlcNAc(b1-2)Man(a1-3)[Fuc(a1-2)[GalNAc(a1-3)]Gal(b1-3)GlcNAc(b1-2)Man(a1-6)]Man(b1-4)GlcNAc(b1-4)[Fuc(a1-6)]GlcNAc
# Outline: as §1
# [10] = target: Fuc(a1-2)[GalNAc(a1-3)]Gal(b1-3)GlcNAc(b1-3)GalNAc
# Outline: as §1
# [11] = target: Fuc(a1-2)[GalNAc(a1-3)]Gal(b1-4)GlcNAc(b1-2)Man(a1-3)[Fuc(a1-2)[GalNAc(a1-3)]Gal(b1-4)GlcNAc(b1-2)Man(a1-6)]Man(b1-4)GlcNAc(b1-4)[Fuc(a1-6)]GlcNAc
# Outline: as §1
# [12] = target: Fuc(a1-3)[Gal(b1-4)]GlcNAc(b1-2)Man(a1-3)[Fuc(a1-3)[Gal(b1-4)]GlcNAc(b1-2)Man(a1-6)]Man(b1-4)GlcNAc(b1-4)[Fuc(a1-6)]GlcNAc
# Outline: as §1
# [13] = target: Fuc(a1-3)[GalNAc3S(b1-4)]GlcNAc
# Outline: as §1
# [14] = target: Gal(a1-3)Gal(b1-3)[Fuc(a1-4)]GlcNAc(b1-2)Man(a1-3)[Gal(a1-3)Gal(b1-3)[Fuc(a1-4)]GlcNAc(b1-2)Man(a1-6)]Man(b1-4)GlcNAc(b1-4)GlcNAc
# Outline: as §1
# [15] = target: Gal(a1-3)Gal(b1-4)Glc
# Outline: as §1
# [16] = target: Gal(a1-3)Gal(b1-4)[Fuc(a1-3)]GlcNAc
# Outline: as §1
# [17] = target: Gal(a1-4)Gal(b1-4)GlcNAc
# Outline: as §1
# [18] = target: Gal(b1-2)Gal
# Outline: as §1
# [19] = target: Gal(b1-3)GalNAc(a1-3)[Fuc(a1-2)]Gal(b1-4)GlcNAc
# Outline: as §1
# [20] = target: Gal(b1-3)GlcNAc(a1-3)Gal(b1-4)GlcNAc
# Outline: as §1
# [21] = target: Gal(b1-3)GlcNAc(b1-3)Gal(b1-3)GlcNAc
# Outline: as §1
# [22] = target: Gal(b1-3)[Fuc(a1-4)]GlcNAc(b1-2)Man(a1-3)[Gal(b1-3)[Fuc(a1-4)]GlcNAc(b1-2)Man(a1-6)]Man(b1-4)GlcNAc(b1-4)[Fuc(a1-6)]GlcNAc
# Outline: as §1
# [23] = target: Gal(b1-4)GlcNAc(b1-2)Man
# Outline: as §1
# [24] = target: Gal3S6S(b1-4)GlcNAc
# Outline: as §1
# [25] = target: Gal6S(b1-4)Glc
# Outline: as §1
# [26] = target: GlcNAc(a1-4)Gal(b1-4)GlcNAc(b1-3)Gal(b1-4)[Fuc(a1-3)]GlcNAc(b1-3)Gal(b1-4)[Fuc(a1-3)]GlcNAc
# Outline: as §1
# [27] = target: GlcNAc(b1-2)Man(a1-3)[GlcNAc(b1-4)][GlcNAc(b1-2)Man(a1-6)]Man(b1-4)GlcNAc(b1-4)GlcNAc
# Outline: as §1
# [28] = target: GlcNAc(b1-3)Gal
# Outline: as §1
# [29] = target: Kdn(a2-3)Gal(b1-4)[Fuc(a1-3)]GlcNAc
# Outline: as §1
# [30] = target: Man(a1-2)Man(a1-2)Man(a1-3)Man
# Outline: as §1
# [31] = target: Man(a1-2)Man(a1-6)[Man(a1-3)]Man(a1-6)[Man(a1-2)Man(a1-2)Man(a1-3)]Man
# Outline: as §1
# [32] = target: Man(a1-3)[Man(a1-6)]Man(a1-6)[Man(a1-3)]Man(b1-4)GlcNAc(b1-4)GlcNAc
# Outline: as §1
# [33] = target: Man(a1-3)[Man(a1-6)]Man(b1-4)GlcNAc(b1-4)[Fuc(a1-6)]GlcNAc
# Outline: as §1
# [34] = target: Neu5Ac(a2-3)Gal(b1-3)GlcNAc(b1-2)Man(a1-3)[GlcNAc(b1-4)][Neu5Ac(a2-3)Gal(b1-3)GlcNAc(b1-2)Man(a1-6)]Man(b1-4)GlcNAc(b1-4)GlcNAc
# Outline: as §1
# [35] = target: Neu5Ac(a2-3)Gal(b1-3)[Fuc(a1-4)]GlcNAc(b1-3)Gal(b1-3)[Fuc(a1-4)]GlcNAc
# Outline: as §1
# [36] = target: Neu5Ac(a2-3)Gal(b1-3)[Neu5Ac(a2-6)]GalNAc
# Outline: as §1
# [37] = target: Neu5Ac(a2-3)Gal(b1-4)GlcNAc(b1-3)Gal(b1-4)[Fuc(a1-3)]GlcNAc
# Outline: as §1
# [38] = target: Neu5Ac(a2-3)Gal(b1-4)[Fuc(a1-3)]GlcNAc6S
# Outline: as §1
# [39] = target: Neu5Ac(a2-6)Gal(b1-4)GlcNAc(b1-3)GalNAc
# Outline: as §1
# [40] = target: Neu5Ac(a2-6)GlcNAc(b1-4)GlcNAc
# Outline: as §1
# [41] = target: Neu5Gc(a2-3)Gal(b1-4)GlcNAc
# Outline: as §1
binder,measurement,setting,value
B1,glycan array binding signal (z-score),[1],-0.142
same,glycan array binding signal (z-score),[2],-0.144
same,glycan array binding signal (z-score),[3],-0.147
same,glycan array binding signal (z-score),[4],-0.132
same,glycan array binding signal (z-score),[5],1.14
same,glycan array binding signal (z-score),[6],2.85
same,glycan array binding signal (z-score),[7],-0.122
same,glycan array binding signal (z-score),[8],5.23
same,glycan array binding signal (z-score),[9],0.015
same,glycan array binding signal (z-score),[10],-0.096
same,glycan array binding signal (z-score),[11],-0.164
same,glycan array binding signal (z-score),[12],-0.117
same,glycan array binding signal (z-score),[13],-0.164
same,glycan array binding signal (z-score),[14],4.13
same,glycan array binding signal (z-score),[15],-0.25
same,glycan array binding signal (z-score),[16],0.116
same,glycan array binding signal (z-score),[17],-0.215
same,glycan array binding signal (z-score),[18],0.601
same,glycan array binding signal (z-score),[19],-0.17
same,glycan array binding signal (z-score),[20],-0.109
same,glycan array binding signal (z-score),[21],-0.142
same,glycan array binding signal (z-score),[22],4.66
same,glycan array binding signal (z-score),[23],-0.167
same,glycan array binding signal (z-score),[24],-0.175
same,glycan array binding signal (z-score),[25],0.013
same,glycan array binding signal (z-score),[26],3.96
same,glycan array binding signal (z-score),[27],-0.167
same,glycan array binding signal (z-score),[28],0.13
same,glycan array binding signal (z-score),[29],-0.152
same,glycan array binding signal (z-score),[30],-0.442
same,glycan array binding signal (z-score),[31],-0.148
same,glycan array binding signal (z-score),[32],-0.198
same,glycan array binding signal (z-score),[33],-0.049
same,glycan array binding signal (z-score),[34],-0.142
same,glycan array binding signal (z-score),[35],4.08
same,glycan array binding signal (z-score),[36],8.93
same,glycan array binding signal (z-score),[37],-0.162
same,glycan array binding signal (z-score),[38],2.84
same,glycan array binding signal (z-score),[39],2.78
same,glycan array binding signal (z-score),[40],-0.156
same,glycan array binding signal (z-score),[41],-0.113
